The values that follow come from ChEMBL document CHEMBL3988442, “University of Dundee, Small-Polar-MMV Screening Library” (2021).

The structures appear in SMILES notation. For some of these results: Entries with a potency or affinity are not part of this list.

What all share (set-up): scale not given: direction of the effect not stated beside the values
Test [1] has as its target Protein translocase subunit SecA (Escherichia coli (strain K12)) (UniProt P10408). The experiment in a line: Assay to Identify E. coli SecA ATPase Inhibitors. Type of test: functional. Particulars: 30 µM.
In test [2] the target is T1, Ubiquitin-activating enzyme e1, putative (Leishmania donovani (strain BPK282A1)) (UniProt E9BSI1).
T1 sequence (whole entry): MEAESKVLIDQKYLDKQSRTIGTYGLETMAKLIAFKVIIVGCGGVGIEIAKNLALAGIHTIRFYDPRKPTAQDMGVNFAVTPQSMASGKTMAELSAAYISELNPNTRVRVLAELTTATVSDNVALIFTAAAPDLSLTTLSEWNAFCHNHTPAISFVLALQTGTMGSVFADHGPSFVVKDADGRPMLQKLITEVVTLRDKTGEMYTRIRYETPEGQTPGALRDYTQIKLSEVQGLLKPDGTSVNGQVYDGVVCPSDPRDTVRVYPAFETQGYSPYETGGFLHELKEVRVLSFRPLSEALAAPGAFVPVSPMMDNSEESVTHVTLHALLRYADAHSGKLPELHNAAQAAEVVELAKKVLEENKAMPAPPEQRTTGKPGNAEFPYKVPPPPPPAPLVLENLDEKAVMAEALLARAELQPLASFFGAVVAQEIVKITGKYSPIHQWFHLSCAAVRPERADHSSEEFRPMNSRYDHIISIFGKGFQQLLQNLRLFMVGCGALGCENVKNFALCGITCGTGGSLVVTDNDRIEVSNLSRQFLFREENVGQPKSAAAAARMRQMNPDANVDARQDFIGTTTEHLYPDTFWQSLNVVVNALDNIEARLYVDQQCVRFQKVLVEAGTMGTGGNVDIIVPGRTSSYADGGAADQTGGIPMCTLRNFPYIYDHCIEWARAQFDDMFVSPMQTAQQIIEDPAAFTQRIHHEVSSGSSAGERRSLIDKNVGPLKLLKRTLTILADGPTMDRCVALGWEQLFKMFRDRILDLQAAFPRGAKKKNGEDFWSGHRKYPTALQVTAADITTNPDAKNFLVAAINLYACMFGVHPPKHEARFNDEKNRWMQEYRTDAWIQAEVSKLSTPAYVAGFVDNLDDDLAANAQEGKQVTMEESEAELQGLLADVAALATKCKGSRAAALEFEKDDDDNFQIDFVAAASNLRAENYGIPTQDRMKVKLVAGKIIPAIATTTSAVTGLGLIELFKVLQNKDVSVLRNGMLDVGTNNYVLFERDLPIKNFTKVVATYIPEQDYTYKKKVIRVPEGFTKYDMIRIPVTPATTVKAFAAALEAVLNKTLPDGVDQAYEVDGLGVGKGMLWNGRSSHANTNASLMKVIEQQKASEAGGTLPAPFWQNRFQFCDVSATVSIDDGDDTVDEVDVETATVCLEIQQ
Kind of test: Leishmania donovani Ubiquitin Activating Enzyme (LdE1). Type of test: functional. Particulars: 30 µM.

The target in test [3] is AMP-activated protein kinase, AMPK (Homo sapiens) (UniProt P54646+O43741+P54619+Q9UGJ0+Q9Y478+Q13131+Q9UGI9). The experiment in a line: AMP-dependent Kinase enzyme assay. An in vitro enzyme assay that detects ADP turnover that is directly proportional to AMPK activity. This uses naive AMPK that is activated during the assay with MK-8722. Type of test: functional. The conditions noted are these: 30 µM.

Test [4] has as its target Sialic acid-binding Ig-like lectin 9 (Homo sapiens) (UniProt Q9Y336). Kind of test: Hs-Siglec9 ALPHAscreen SOP 20170721. The conditions noted are these: 10 µM.
For another test, the system named is Trypanosoma cruzi. Kind of test: Trypanosoma cruzi phosphomannomutase and mannose-1-phosphate guanylyltransferase assay. In kind it is functional. The conditions noted are these: 10 µM.
Test [5] concerns the target T2, Arginase-2, mitochondrial (Homo sapiens) (UniProt P78540).
T2 sequence (whole entry): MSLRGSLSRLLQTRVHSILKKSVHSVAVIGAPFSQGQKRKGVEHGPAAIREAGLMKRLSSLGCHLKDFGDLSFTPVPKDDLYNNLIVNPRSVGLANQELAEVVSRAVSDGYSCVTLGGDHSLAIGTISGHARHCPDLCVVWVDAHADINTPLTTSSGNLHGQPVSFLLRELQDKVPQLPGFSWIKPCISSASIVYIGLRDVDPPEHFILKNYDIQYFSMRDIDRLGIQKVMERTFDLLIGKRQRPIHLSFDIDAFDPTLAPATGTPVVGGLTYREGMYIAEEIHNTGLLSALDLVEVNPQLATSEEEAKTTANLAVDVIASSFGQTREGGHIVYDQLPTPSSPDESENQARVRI
The experiment in a line: in vitro enzyme assay to detect the production of urea directly proportional to the activity of Arginase II. Note: in the data most compounds retested in dose-response had high values. Type of test: functional. Particulars: 33.3 µM.

In test [6] the target is T3, Proteasome subunit beta (Trypanosoma cruzi) (UniProt O96673).
T3 sequence (whole entry): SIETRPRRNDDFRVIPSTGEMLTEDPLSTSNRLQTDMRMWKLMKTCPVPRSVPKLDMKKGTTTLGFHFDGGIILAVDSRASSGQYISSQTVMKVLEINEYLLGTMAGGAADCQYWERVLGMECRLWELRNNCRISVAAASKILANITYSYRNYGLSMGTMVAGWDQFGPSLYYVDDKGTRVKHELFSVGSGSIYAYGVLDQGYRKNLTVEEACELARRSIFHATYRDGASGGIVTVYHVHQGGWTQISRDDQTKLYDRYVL
The experiment in a line: Trypanosoma cruzi proteasome chymotrypsin-like activity (TcProtChymo) assay. Note: in the data most compounds retested in dose-response had high values. Type of test: functional. Particulars: 9.37 µM.

The species named for the next test is Homo sapiens. Kind of test: To identify inhibition of the IFN signalling (Jak-Stat) pathway via expression of an eGFP reporter gene under the control of an IFN-stimulated response element (ISRE) containing MxA promoter. Type of test: functional. Particulars: 30 µM.
The target of test [7] is T4, Tyrosyl-tRNA synthetase, putative (Trypanosoma cruzi (strain CL Brener)) (UniProt Q4DSP6).
T4 sequence (whole entry): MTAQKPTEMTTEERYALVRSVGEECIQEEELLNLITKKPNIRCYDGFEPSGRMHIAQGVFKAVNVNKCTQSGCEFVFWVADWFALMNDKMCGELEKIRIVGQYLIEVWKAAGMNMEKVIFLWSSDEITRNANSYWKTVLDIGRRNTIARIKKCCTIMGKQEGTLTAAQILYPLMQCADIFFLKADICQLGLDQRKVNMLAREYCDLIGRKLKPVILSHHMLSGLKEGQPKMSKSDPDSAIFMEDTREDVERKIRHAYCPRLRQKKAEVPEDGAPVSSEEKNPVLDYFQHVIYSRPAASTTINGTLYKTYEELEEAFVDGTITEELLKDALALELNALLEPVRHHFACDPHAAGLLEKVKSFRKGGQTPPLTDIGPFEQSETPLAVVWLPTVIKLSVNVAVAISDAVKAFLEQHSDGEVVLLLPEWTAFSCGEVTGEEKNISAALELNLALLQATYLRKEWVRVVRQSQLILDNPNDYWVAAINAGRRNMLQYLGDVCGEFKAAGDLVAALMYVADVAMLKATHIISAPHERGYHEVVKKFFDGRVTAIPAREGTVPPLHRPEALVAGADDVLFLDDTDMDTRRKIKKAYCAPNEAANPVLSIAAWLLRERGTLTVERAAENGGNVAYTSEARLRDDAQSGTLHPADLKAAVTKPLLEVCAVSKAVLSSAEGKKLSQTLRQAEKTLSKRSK
Kind of test: Trypanosoma cruzi tyrosyl tRNA synthetase (TcYRS) _High Tyrosine SOP. Note: in the data most compounds retested in dose-response had high values. In kind it is functional. Particulars: 30 µM.

The target of test [8] is T4, Tyrosyl-tRNA synthetase, putative (Trypanosoma cruzi (strain CL Brener)). The experiment in a line: Trypanosoma cruzi tyrosyl tRNA synthetase (TcYRS) SOP. In kind it is functional. The conditions noted are these: 30 µM.
Test [9] concerns the target Chromo domain-containing protein 1 (Saccharomyces cerevisiae (strain ATCC 204508 / S288c) (Baker's yeast)) (UniProt P32657). The experiment in a line: ScCHD-1 Enzyme Inhibition Assay. Note: in the data most compounds retested in dose-response had high values. Type of test: functional. Particulars: 30 µM.

Sequence of Chromo domain-containing protein 1 (Saccharomyces cerevisiae (strain ATCC 204508 / S288c) (Baker's yeast)) (P32657 whole entry, the tested form may be a part): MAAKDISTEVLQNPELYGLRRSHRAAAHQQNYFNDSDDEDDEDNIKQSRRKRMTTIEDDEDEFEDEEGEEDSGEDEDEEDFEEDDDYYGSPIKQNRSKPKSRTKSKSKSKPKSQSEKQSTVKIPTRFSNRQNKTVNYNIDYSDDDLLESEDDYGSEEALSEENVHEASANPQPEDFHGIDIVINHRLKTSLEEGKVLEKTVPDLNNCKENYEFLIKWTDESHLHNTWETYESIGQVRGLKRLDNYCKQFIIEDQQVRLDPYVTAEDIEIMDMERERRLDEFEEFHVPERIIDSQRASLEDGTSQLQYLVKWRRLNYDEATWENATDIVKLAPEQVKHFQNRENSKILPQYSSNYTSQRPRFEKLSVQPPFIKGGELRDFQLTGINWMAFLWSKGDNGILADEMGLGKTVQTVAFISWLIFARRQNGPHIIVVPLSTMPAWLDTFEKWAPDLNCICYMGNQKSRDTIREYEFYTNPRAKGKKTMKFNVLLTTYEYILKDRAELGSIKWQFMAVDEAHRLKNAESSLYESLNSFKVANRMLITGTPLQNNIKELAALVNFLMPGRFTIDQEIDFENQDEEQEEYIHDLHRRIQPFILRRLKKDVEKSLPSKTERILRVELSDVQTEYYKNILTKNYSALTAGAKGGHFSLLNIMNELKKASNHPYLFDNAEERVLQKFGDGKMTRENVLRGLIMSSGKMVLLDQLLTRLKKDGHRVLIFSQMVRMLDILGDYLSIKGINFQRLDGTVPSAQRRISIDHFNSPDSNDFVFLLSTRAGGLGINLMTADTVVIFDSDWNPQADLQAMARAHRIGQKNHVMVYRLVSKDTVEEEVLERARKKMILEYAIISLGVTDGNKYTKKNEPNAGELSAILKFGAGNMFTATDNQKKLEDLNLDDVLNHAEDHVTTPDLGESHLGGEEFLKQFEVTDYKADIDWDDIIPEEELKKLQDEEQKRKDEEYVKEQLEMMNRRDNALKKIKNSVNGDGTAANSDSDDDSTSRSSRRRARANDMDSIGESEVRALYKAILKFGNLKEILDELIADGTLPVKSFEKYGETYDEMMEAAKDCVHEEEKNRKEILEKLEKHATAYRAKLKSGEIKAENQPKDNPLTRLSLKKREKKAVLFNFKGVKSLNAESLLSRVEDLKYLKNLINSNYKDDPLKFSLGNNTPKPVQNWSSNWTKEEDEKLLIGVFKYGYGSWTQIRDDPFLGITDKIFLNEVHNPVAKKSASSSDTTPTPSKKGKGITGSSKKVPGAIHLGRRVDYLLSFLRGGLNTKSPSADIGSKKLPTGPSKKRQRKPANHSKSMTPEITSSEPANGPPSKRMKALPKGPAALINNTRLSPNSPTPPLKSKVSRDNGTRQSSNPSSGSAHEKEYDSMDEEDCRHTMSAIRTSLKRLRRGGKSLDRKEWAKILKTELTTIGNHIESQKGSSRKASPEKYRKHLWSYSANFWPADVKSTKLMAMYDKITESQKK
Sequence of Protein translocase subunit SecA (Escherichia coli (strain K12)) (P10408 whole entry): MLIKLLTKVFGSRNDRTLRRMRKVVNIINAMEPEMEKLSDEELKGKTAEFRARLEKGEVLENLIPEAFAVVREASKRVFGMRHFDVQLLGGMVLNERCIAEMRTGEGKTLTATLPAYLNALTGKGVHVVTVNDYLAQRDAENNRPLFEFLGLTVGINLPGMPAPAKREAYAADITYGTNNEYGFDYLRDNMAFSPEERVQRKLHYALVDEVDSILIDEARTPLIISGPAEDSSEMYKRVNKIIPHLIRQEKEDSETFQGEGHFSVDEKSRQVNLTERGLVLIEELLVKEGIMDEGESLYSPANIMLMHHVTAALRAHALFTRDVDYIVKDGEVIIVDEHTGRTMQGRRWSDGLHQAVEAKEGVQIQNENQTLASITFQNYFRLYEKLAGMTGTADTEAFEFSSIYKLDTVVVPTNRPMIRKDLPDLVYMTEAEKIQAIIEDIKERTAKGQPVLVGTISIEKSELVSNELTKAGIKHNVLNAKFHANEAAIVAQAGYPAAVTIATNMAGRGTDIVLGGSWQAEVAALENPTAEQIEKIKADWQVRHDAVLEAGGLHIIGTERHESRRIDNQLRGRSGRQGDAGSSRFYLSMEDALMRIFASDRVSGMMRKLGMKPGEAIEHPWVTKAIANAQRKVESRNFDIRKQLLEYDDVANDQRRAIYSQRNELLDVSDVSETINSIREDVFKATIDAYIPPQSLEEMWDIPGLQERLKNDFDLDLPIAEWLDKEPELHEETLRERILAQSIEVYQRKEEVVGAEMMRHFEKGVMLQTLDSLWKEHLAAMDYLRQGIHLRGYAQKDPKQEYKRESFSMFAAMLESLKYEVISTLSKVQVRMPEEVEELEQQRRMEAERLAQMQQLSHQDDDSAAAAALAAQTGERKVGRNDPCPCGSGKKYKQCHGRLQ
Sequence of Sialic acid-binding Ig-like lectin 9 (Homo sapiens) (Q9Y336 whole entry): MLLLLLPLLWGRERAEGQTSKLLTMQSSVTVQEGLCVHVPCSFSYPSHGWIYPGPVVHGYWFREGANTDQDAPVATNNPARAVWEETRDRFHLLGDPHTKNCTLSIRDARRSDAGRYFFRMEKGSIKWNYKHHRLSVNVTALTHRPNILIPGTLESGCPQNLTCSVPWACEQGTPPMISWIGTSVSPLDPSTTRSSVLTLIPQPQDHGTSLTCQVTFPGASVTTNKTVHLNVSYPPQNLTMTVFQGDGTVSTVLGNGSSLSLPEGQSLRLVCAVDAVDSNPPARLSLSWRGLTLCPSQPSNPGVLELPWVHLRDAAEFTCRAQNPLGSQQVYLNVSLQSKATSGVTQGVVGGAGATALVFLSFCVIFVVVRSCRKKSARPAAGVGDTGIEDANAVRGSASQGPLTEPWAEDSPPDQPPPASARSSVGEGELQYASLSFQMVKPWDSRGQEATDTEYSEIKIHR

Regarding `COc1cc(CCC(=O)NC2CC2)ccc1OCC(F)(F)F`, the Percent Effect in test [1] is -2.29%; in test [2], 18.4%; in [3], -5.56%; in test [4], -6.41%; in the test on Trypanosoma cruzi it was -10.4%; in [5] it was 2.52%. In addition, the Percent Effect in test [6] is 3.47%; in the test listed under Homo sapiens, 3.66%; in test [7], 4.43%; in test [8], 16.1%; in test [9], -1.66%.

For `COc1ccc(C2=CCN(C(=O)C3CC(=O)N(C4CC4)C3)CC2)cc1` (stereo unspecified), the Percent Effect was -3.27% in [1]; -5.26% in test [2]; 2.62% in [3]; -10.1% in test [4]; -2.15% in the test on Trypanosoma cruzi; 2.16% in [5]. Moreover, the Percent Effect in test [6] is 1.61%; in the test listed under Homo sapiens, 19.9%; in [7] it was 2.46%; in [8], -6.17%; in test [9], -1.27%.

In the case of `COc1ccc(C2CCCN2C(=O)CCNc2ncccn2)cc1` (stereo unspecified), the Percent Effect in test [1] is -2.77%; in test [2] it was 0%; in [3], -2.54%; in test [4], 0.524%; in the test on Trypanosoma cruzi it was -1.57%; in test [5], 5%. The Percent Effect in test [6] is 7.1%; in the test filed under Homo sapiens, 1.66%; in test [7], 1.07%; in [8], -5%; in test [9] it was -1.55%.

Regarding `CC(C)c1nn(C)c(N(C)C)c1CNCc1ccccc1CN(C)C`, the Percent Effect in test [1] is -0.693%; in [2], 10.5%; in test [3], -8.08%; in test [4], 13%; in the test on Trypanosoma cruzi it was 1.13%; in test [5], -5.36%. Also, the Percent Effect in test [6] was 7.85%; in the test filed under Homo sapiens, -8.54%; in [7], 0.49%; in [8], 7.32%; in test [9] it was -12.6%.

`Cn1cc(Cl)cc1C(=O)N1CCN(Cc2ccsc2)CC1`: the Percent Effect in test [1] was -0.357%; in test [2], 5.26%; in test [3], 5.58%; in [4], -5.04%; in the test with Trypanosoma cruzi it was 4.13%; in test [5] it was 0.766%. In addition, the Percent Effect is -1.67% in test [6]; -2.56% in the test filed under Homo sapiens; 2.45% in test [7]; 4.88% in test [8]; -0.287% in test [9].

As to `c1ccc(-c2noc(CNC3CCc4ncnn4C3)n2)nc1` (stereo unspecified), the Percent Effect is -2.18% in [1]; -5.41% in test [2]; -0.412% in test [3]; 1.92% in test [4]; -4.74% in the test on Trypanosoma cruzi; 1.66% in test [5]. In addition, the Percent Effect is -5.57% in test [6]; 6.37% in the test filed under Homo sapiens; 2.97% in test [7]; 1.22% in test [8]; -1.02% in test [9].

As to `CCc1nccn1C1CCCN(C(=O)c2ccc3c(c2)OCO3)C1` (stereo unspecified), the Percent Effect in [1] is -3.94%; in test [2] it was -2.6%; in test [3], 8.35%; in [4], -3.25%; in the test on Trypanosoma cruzi it was -3.93%; in test [5], -3.2%. Besides, the Percent Effect in test [6] was 1.01%; in the test listed under Homo sapiens, 25.9%; in test [7], -1.94%; in test [8], -4.88%; in [9] it was -7.3%.

Take `CS(=O)(=O)c1ccc(CNCC2CCN(CCO)CC2)cc1`: the Percent Effect is -6.48% in [1]; 0% in [2]; -13.5% in [3]; 3.88% in test [4]; -4.9% with Trypanosoma cruzi; -3.64% in test [5]. Also, the Percent Effect is 6.03% in test [6]; 21.2% in the test filed under Homo sapiens; -2.15% in test [7]; -5% in test [8]; -3.22% in test [9].

Consider `COc1ncccc1C(=O)N1CCN(C(=O)Cc2ccccn2)CC1`, for which the Percent Effect in test [1] is -1.65%; in [2], 21.5%; in test [3] it was -6.89%; in [4], -0.0483%; in the test with Trypanosoma cruzi, 2.36%; in [5], -2.37%. The Percent Effect in test [6] was 18%; in the test listed under Homo sapiens, 17.4%; in test [7], 7.29%; in test [8], 20.2%; in [9], -20.3%.

`COc1ccc2c(c1)C1(CCN(Cc3ccoc3)CC1)N(C)CC2`: the Percent Effect was -1.9% in test [1]; 5.2% in [2]; 2.57% in test [3]; 3.45% in test [4]; -0.0986% in the test with Trypanosoma cruzi; -7.1% in [5]. The Percent Effect in test [6] is 20%; in the test filed under Homo sapiens it was -0.746%; in [7], -1.06%; in test [8] it was 8.97%; in [9], -9.11%.

On to `Cn1cnnc1C1CCCN(C(=O)c2ccc3c(c2)OCCCO3)C1` (stereo unspecified), for which the Percent Effect in test [1] was -6.73%; in [2], 18.2%; in test [3], -5.65%; in test [4] it was -3.72%; in the test on Trypanosoma cruzi it was 3.04%; in test [5] it was 0.21%. The Percent Effect in test [6] is 15.3%; in the test filed under Homo sapiens, -4.88%; in test [7], 4.76%; in test [8], 23.5%; in [9] it was -15.9%.
